# In paper PMC5540273 (PLoS ONE, 2017):
# Tests used:
# Conditions in all cases: concentration: 1 μM,replicates: in singlicate; n = 1
# MLK1 = tested on: T1, MLK1
# T1 construct: gene MAP3K9
# MLK2 = tested on: MLK2
# MLK3 = tested on: MLK3
# MRCKA = tested on: MRCKA
# MRCKB = tested on: T2, MRCKB
# T2 construct: gene CDC42BPB
# MST1R = tested on: MST1R
# MST1 = tested on: T3, MST1
# T3 construct: gene STK4
# MST2 = tested on: T4, MST2
# T4 construct: gene STK3
# MST3 = tested on: T5, MST3
# T5 construct: gene STK24
# MST4 = tested on: MST4
# MTOR = tested on: MTOR
# MUSK = tested on: MUSK
# MYLK2 = tested on: MYLK2
# MYLK4 = tested on: MYLK4
# MYLK = tested on: MYLK
# MYO3A = tested on: MYO3A
# MYO3B = tested on: MYO3B
# NDR1 = tested on: T6, NDR1
# T6 construct: gene STK38
# NDR2 = tested on: NDR2
# NEK10 = tested on: NEK10
# 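Also: KINOMEscan kinase panel screen.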
Compound,%Inh (MLK1) [%],%Inh (MLK2) [%],%Inh (MLK3) [%],%Inh (MRCKA) [%],%Inh (MRCKB) [%],%Inh (MST1R) [%],%Inh (MST1) [%],%Inh (MST2) [%],%Inh (MST3) [%],%Inh (MST4) [%],%Inh (MTOR) [%],%Inh (MUSK) [%],%Inh (MYLK2) [%],%Inh (MYLK4) [%],%Inh (MYLK) [%],%Inh (MYO3A) [%],%Inh (MYO3B) [%],%Inh (NDR1) [%],%Inh (NDR2) [%],%Inh (NEK10) [%]
CNC(=O)c1ccccc1Nc1nc(Nc2cccc(CS(C)(=O)=O)c2)ncc1C.O=CO [GSK1520489],97.5,80,72,2,4,93.4,80,49,34,54,2,69,18,99.8,30,28,0,92.2,80,14
CCNCC(Cc1ccccc1)NC(=O)c1cc(Br)c(-c2ccnc3[nH]ccc23)s1.Cl.Cl (stereo not drawn) [GSK1383280],0,6,0,64,98.2,30,0,0,1,26,8,2,22,86,73,15,0,99.8,52,0
N#Cc1cccc(C(=O)NC2CCN(c3ccnc(Nc4ccc(F)cc4)n3)C2)c1 (stereo not drawn) [GSK1379708],1,0,9,6,0,39,2,0,0,0,4,0,0,0,0,4,0,0,41,1
C[C@@H]1CCN(C(=O)N2CCCC2)C[C@@H]1N(C)c1ncnc2[nH]ccc12,97.4,33,67,0,0,8,100,23,25,0,8,0,5,3,2,1,0,4,0,30
COc1cccc(CNC(=O)NC2CCN(c3ccnc(Nc4cc(OC)c(OC)c(OC)c4)n3)C2)c1 (stereo not drawn) [GSK1379765],25,26,41,17,0,49,0,27,0,0,31,83,11,9,20,27,0,15,0,14
Cn1ccc2ncnc(Oc3ccc(NC(=O)Nc4ccnc(C(F)(F)F)c4)c(Cl)c3)c21,8,0,0,0,0,32,83,0,9,0,25,42,0,0,0,0,0,0,2,0
O=C1NCCc2[nH]c(-c3ccncc3)cc21,0,0,13,0,0,51,3,20,23,0,0,34,20,5,33,7,,20,0,14
O=C(NCC1CC1)c1ccc(-c2cc(C(=O)NC3CC3)ccc2F)cc1 [GW810445],7,0,0,0,0,0,55,0,0,0,21,0,0,0,0,0,8,0,7,0
Cn1ccc2ncnc(Oc3ccc(NC(=O)Nc4cnn(C(C)(C)C)c4)c(Cl)c3)c21,30,26,0,0,0,10,12,0,4,0,0,21,4,11,0,1,9,6,8,14
O=C(Nc1ccccc1)c1cccc(Oc2ccc3nccn3n2)c1,0,0,0,9,0,7,25,14,37,0,14,73,0,0,0,0,0,0,22,0
C[C@@H](Oc1cc(-n2cnc3cc(-c4ccncc4)ccc32)sc1C(N)=O)c1ccccc1Cl [GSK479719],61,0,24,0,8,21,56,70,0,0,6,11,22,0,1,0,0,0,0,0
CCOC(=O)N1CCC(n2cnc(-c3ccc(F)cc3)c2-c2ccnc(N)n2)CC1 [SB-219952],4,0,27,20,3,0,20,0,44,0,66,0,20,21,45,17,0,0,0,0
COC(=O)c1cccc(NC(=O)NC2CCN(c3ccnc(NCc4ccc(F)cc4)n3)CC2)c1 [GSK1379860],0,0,0,12,0,31,0,0,0,0,23,0,7,0,0,0,0,0,0,1
CS(=O)c1ccc(-c2coc3ccc(-c4n[nH]c(=O)o4)cc23)cc1 (stereo not drawn),9,6,0,4,0,0,0,0,24,5,17,0,20,24,41,0,0,2,22,56
COc1cc2c(Nc3ccc(NC(=O)c4ccccc4)cc3)ncnc2cc1OCCCN1CCOCC1 [GSK301329],0,0,13,0,0,43,16,0,0,10,15,13,0,0,2,0,0,5,0,3
Nc1nccc(-c2ccc3c(N)n[nH]c3c2)n1 [GSK1034945],0,0,0,11,5,27,3,0,0,0,0,9,85,83,21,8,0,0,0,0
Cl.Nc1n[nH]c2cc(-c3ccccn3)ccc12 [GSK2189892],0,0,15,0,0,27,0,0,0,0,0,0,5,29,18,0,0,0,0,2
